A selection: hits, their analogues and other compounds. The true share with any hit is near 3.3%.
UBC9 SUMO inh: SUMOylation inhibition; P63279; HTRF SUMOylation assay, SAE1/SAE2 + UBC9, in vitro; inhibition, % at 35 µM; 0.36% of 290,000 active; in the data active = inhibition above about 50%, passing the limit was not always enough
Target sequence (P63279 whole entry, looked up): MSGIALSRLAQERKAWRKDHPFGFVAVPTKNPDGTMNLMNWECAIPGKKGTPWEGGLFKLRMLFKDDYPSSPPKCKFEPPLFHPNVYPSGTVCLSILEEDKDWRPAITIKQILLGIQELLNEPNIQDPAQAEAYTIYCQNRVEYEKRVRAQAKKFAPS
sPLA2-III inh: Inhibits HGIII-sPLA2 liposome hydrolysis, primary screen. QFRET BODIPY PC-A2 liposome hydrolysis, fluorescence. AID 743126. inhibition, % at 12.2 µM. 0.56% of 370,000 active. Q9NZ20;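 active = inhibition above mean plus 3 SD of compounds lying within the high and low control bounds, cut at about 19% in these data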;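 also: 0% = median of test compound wells and 100% = no enzyme DMSO wells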
UBC13 inh: blocks human UBC13 polyubiquitin chain formation | P61088 | TR-FRET | inhibition, % at 20 µM | 0.47% of 330,000 active | AID 485273; in the data active = inhibition above about 45%, passing the limit was not always enough
Target sequence (P61088 whole entry, looked up): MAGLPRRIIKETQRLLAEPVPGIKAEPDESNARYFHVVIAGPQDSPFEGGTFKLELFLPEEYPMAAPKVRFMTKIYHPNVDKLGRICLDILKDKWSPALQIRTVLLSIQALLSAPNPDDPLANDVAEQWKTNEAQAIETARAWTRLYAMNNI
GRIN3A LBD mod: modulates the human NR3A ligand-binding domain; 2.5% of 340,000 active; Tm shift relative to glycine control, % at 25 µM; NR3A LBD differential scanning fluorimetry, Tm shift; 0% = protein alone, 100% = glycine-bound protein; AID 1259313;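 active = melting temperature shift of at least 10% of the positive control shift, at one fixed dose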
Casp3 UBC13 ctr: counter-screen for UBC13 inhibitors: human caspase-3 inhibition. shares compounds with UBC13 inh. Recombinant caspase-3, Caspase-Glo 3/7 luminescence, 60 min. inhibition, % at 20 µM. 4% of 1,400 active. AID 488856;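 active = mean inhibition across replicates above about 26%, limit read from the data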;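 also: plate controls were DMSO with caspase-3 for no effect and DMSO wells lacking enzyme for full effect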
Target sequence (P42574 whole entry, looked up): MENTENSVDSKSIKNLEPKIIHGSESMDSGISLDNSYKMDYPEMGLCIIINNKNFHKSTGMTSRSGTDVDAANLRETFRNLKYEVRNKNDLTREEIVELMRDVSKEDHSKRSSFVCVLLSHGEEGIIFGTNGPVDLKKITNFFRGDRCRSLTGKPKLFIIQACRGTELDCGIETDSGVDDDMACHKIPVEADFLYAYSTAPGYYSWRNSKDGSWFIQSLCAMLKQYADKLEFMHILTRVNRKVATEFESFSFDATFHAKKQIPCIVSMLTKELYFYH
UBC13 conf: confirmation of human UBC13 polyubiquitin inhibitors; shares compounds with UBC13 inh; UBC13 polyubiquitination, TR-FRET, biochemical; inhibition, % at 10 µM; 68% of 1,400 active; AID 488859; in the data active = inhibition above about 45%
Numbers without * were called inactive.

Results for O=C(c1ccc(F)cc1Cl)N(Cc1ccccn1)CC1CCCO1 (stereo not given) ?
sPLA2-III inh: 7

Results for CC(=O)Nc1ccc(NC(=O)CSc2ncc(C(=O)Nc3ccc(F)cc3)c(=O)n2C)cc1 ?
sPLA2-III inh: 5; UBC13 inh: 71*; GRIN3A LBD mod: 2; Casp3 UBC13 ctr: 98*; UBC13 conf: 62*

How did NS(=O)(=O)c1ccc(NC(=O)N2c3ccccc3Sc3ccccc32)cc1 do in these assays?
UBC9 SUMO inh: -28; sPLA2-III inh: 9; UBC13 inh: 46*; GRIN3A LBD mod: -3; Casp3 UBC13 ctr: 1; UBC13 conf: -2

What do the screens show for `COC(=O)[C@]12C[C@H](CC(=O)NCc3ccc(OC)c(OC)c3)C(=O)N(Cc3cccc4ccccc34)C1=C[C@H](C(C)C)O[C@@H]2C1CC1`?
sPLA2-III inh: -2

How did COc1ccc(CCNC(=O)c2cc3c(C)nn(-c4ccccc4)c3s2)cc1OC do in these assays?
sPLA2-III inh: -28

How did CCOC(=O)N1CCN(C(=O)C[C@@H]2C(=O)N(CCc3ccc(Cl)cc3)/C3=C/CCCCC[C@@]32C(=O)OCC)CC1 do in these assays?
sPLA2-III inh: -1

How did Cc1c(CCOC(=O)CC23CC4CC(CC(C)(C4)C2)C3)sc[n+]1CC(=O)c1ccccc1 do in these assays?
UBC9 SUMO inh: -7; sPLA2-III inh: 7; UBC13 inh: 63*; GRIN3A LBD mod: -4; Casp3 UBC13 ctr: 4; UBC13 conf: 52*

Results for O=C(NCCCN1CCOCC1)c1cc2c([nH]c3ccccc32)c(-c2cccc(Br)c2)n1 ?
UBC9 SUMO inh: 8; sPLA2-III inh: -10; UBC13 inh: 51*; GRIN3A LBD mod: -8; Casp3 UBC13 ctr: -3; UBC13 conf: 30

What do the screens show for `C#CCOCCOCCOCCNc1nc(N2CCN(C(=O)[C@H](CO)n3cc([C@@H](N)C(C)C)nn3)CC2)nc(N2CCN(C(=O)[C@H](CCCCN)n3cc([C@@H](N)[C@H](C)CC)nn3)CC2)n1`?
sPLA2-III inh: 5; UBC13 inh: 84*; GRIN3A LBD mod: 1; Casp3 UBC13 ctr: -3; UBC13 conf: 59*

Results for Cn1c2ccc(Cl)cc2c2nc3ccccc3nc21 ?
UBC9 SUMO inh: 89; sPLA2-III inh: -6; UBC13 inh: 49*; GRIN3A LBD mod: 1; Casp3 UBC13 ctr: 0; UBC13 conf: 7

What do the screens show for `O=C(NCCCN1CCCC1)c1ccc2c(c1)N(Cc1ccccc1)CCS2`?
UBC9 SUMO inh: 33; sPLA2-III inh: 3; UBC13 inh: 55*; GRIN3A LBD mod: -1; Casp3 UBC13 ctr: -2; UBC13 conf: 69*

What do the screens show for `O=C(COc1ccccc1Br)c1ccc2c(c1)OCO2`?
sPLA2-III inh: -2; UBC13 inh: -1; GRIN3A LBD mod: 1

What do the screens show for `O=C(OCc1ccc(CSc2nnc(-c3cccc4ccccc34)o2)cc1)c1ccc(F)cc1`?
sPLA2-III inh: 13

Results for COc1cccc(OCC(O)CN2CCN(CCN3C(=O)c4cccc5cccc(c45)C3=O)CC2)c1 (stereo not given) ?
UBC9 SUMO inh: 18; sPLA2-III inh: -6; UBC13 inh: 61*; GRIN3A LBD mod: 0; Casp3 UBC13 ctr: -2; UBC13 conf: 63*

How did Cn1c(SC2CCCC2)nnc1-c1ccco1 do in these assays?
sPLA2-III inh: 2

What do the screens show for `Cc1c(C(=O)Nc2ccc(S(=O)(=O)N(C)C3CCN(C)CC3)cc2)oc2ccccc12`?
sPLA2-III inh: -39; UBC13 inh: 56*; GRIN3A LBD mod: -1; Casp3 UBC13 ctr: -2; UBC13 conf: 34

Results for C=C(C)CNC(=S)N=Nc1c(O)[nH]c2ccc([N+](=O)[O-])cc12 ?
UBC9 SUMO inh: -2; sPLA2-III inh: 3; UBC13 inh: 49*; GRIN3A LBD mod: 25*; Casp3 UBC13 ctr: 1; UBC13 conf: 47*

What do the screens show for `COC(=O)[C@]12C[C@H](CC(=O)NCCc3ccccc3OC)C(=O)N(CCc3ccc(OC)c(OC)c3)C1=C[C@H](C(C)(C)C)O[C@@H]2C`?
sPLA2-III inh: -18

Results for S=C(NCc1ccc(Cl)cc1)Nc1ccccc1 ?
UBC9 SUMO inh: 9; sPLA2-III inh: -1; UBC13 inh: 10; GRIN3A LBD mod: -6

How did C=Cc1ccc(C(=O)N(Cc2ccc(F)cc2)C(C(=O)N(C)C2CCCC2)c2ccc(OC)c(OC)c2)cc1 (stereo not given) do in these assays?
sPLA2-III inh: 6

What do the screens show for `O=C(Nc1ccc(Br)c(C(F)(F)F)c1)c1ccccc1`?
UBC9 SUMO inh: 12; sPLA2-III inh: -2; UBC13 inh: 10; GRIN3A LBD mod: 8

How did CN(C)Cc1c(C(=O)N/N=C/c2ccc(-c3ccccc3)cc2)nnn1-c1nonc1N do in these assays?
UBC9 SUMO inh: 5; sPLA2-III inh: 7; UBC13 inh: 4; GRIN3A LBD mod: 3

What do the screens show for `Cc1ccc(NC2=CC(=O)CC(c3ccccc3)C2)cc1` (stereo not given)?
UBC9 SUMO inh: 16; sPLA2-III inh: -2; UBC13 inh: 45*; GRIN3A LBD mod: 0; Casp3 UBC13 ctr: -2; UBC13 conf: 0

Results for COc1ccc(/C=N/Nc2cc(C)nc3ccc(OC)cc23)c(OC)c1 ?
UBC9 SUMO inh: 10; sPLA2-III inh: -9; UBC13 inh: 102*; GRIN3A LBD mod: -1; Casp3 UBC13 ctr: 4; UBC13 conf: 122*

How did CCOc1ccc2nc(N(CCCN(C)C)C(=O)c3ccc(S(=O)(=O)N4CCc5ccccc5C4)cc3)sc2c1 do in these assays?
UBC9 SUMO inh: 3; sPLA2-III inh: -16; UBC13 inh: 84*; GRIN3A LBD mod: 2; Casp3 UBC13 ctr: 4; UBC13 conf: 115*

How did O=C(OCCCN1CCC2(CCC(c3ccccc3)CC2)C1=O)c1ccccc1 (stereo not given) do in these assays?
sPLA2-III inh: -4

What do the screens show for `S=C(NCc1ccccn1)Nc1cccc(Cl)c1`?
UBC9 SUMO inh: 4; sPLA2-III inh: 5; UBC13 inh: 1; GRIN3A LBD mod: 5

How did COc1cc(C=Nn2c(-c3cc(C)[nH]n3)n[nH]c2=S)cc(Br)c1O do in these assays?
sPLA2-III inh: 5

How did O=C1c2cccc3cccc(c23)N1Cc1ccc(F)cc1 do in these assays?
UBC9 SUMO inh: 24; sPLA2-III inh: -2; UBC13 inh: 83*; GRIN3A LBD mod: 0; Casp3 UBC13 ctr: 3; UBC13 conf: 96*

Source: PubChem BioAssay
